The list is not random: actives were taken first. Their share in the collection is about 6.7%.
GDH-TPI inh: GDH-TPI coupling enzyme inhibitors, primary screen, artefact control for M. tuberculosis FBA inhibitor project, biochemical, absorbance, full deck. inhibition, % at 4.8 µM. AID 588335, 2011. 360,000 tested, 1.2% active. GDH-TPI coupled enzyme counterscreen, NADH absorbance; in the data active means inhibition above about 30%
BoNT F protease: BoNT/F light chain protease inhibitors, primary screen, biochemical, flow cytometry, MLPCN library. 360,000 tested, 0.22% active. inhibition, % at 10 µM. Botulinum neurotoxin type F light chain protease (Clostridium botulinum). Multiplex microsphere protease cleavage assay; in the data active means inhibition above about 35%, passing the limit was not always enough; inconclusive means no clear call, values can overlap the other calls
Mtb FBA inh: Mtb FBA enzyme inhibitors, primary screen, biochemical, fluorescence, strain H37Rv. Fructose-bisphosphate aldolase (Mycobacterium tuberculosis (strain ATCC 25618 / H37Rv)), …. purified M. tuberculosis FBA, fluorescence read-out. inhibition, % at 1 µM. 360,000 tested, 2.3% active; in the data active means inhibition above about 27%
Target sequence (P9WQA3 whole entry, looked up): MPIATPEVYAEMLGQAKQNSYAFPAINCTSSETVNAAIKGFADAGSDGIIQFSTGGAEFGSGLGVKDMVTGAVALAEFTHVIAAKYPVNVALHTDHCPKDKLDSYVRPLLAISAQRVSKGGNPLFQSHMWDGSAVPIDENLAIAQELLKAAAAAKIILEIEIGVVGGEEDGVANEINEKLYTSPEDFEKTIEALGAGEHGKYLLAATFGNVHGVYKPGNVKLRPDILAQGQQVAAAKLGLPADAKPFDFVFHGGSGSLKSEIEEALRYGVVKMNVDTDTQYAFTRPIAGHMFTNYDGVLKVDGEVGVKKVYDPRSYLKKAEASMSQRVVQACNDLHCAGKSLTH
BoNT-A LC inh2: BoNT/A light chain protease inhibitors, primary screen, biochemical, flow cytometry, MLPCN library; multiplex microsphere protease substrate cleavage; inhibition, % at 10 µM; 360,000 tested, 0.17% active; AID 588499, 2011
Bead autofluor: counter-screen for toxin protease inhibitors: compound fluorescence | compound autofluorescence counterscreen, microsphere flow cytometry; active compounds read high | fluorescence intensity (concentration not given with the values) | 360,000 tested, 3.1% active | AID 624483; in the data active means fluorescence intensity above about 16000; inconclusive means no clear call, values can overlap the other calls
Anthrax LF prot: Bacillus anthracis LF protease inhibitors, primary screen, biochemical, multiplex microsphere, MLPCN library | Lethal factor (Bacillus anthracis), P15917 | multiplex microsphere protease cleavage assay | inhibition, % at 10 µM | 360,000 tested, 0.12% active | AID 588501, 2011
Each line names hits and unclear results; the compound was inactive in the other large screens. Unless noted, no stated cut-off is given here; in the data, active means inhibition above about 30%; inconclusive means no clear call, values can overlap the other calls; inactive means below that.

CC(=O)NCCN=Cc1sc2ccccc2c1O	none
CCCCN(C)C(=O)c1oc2ccc(S(=O)(=O)N3CCCCCC3)cc2c1C	Bead autofluor 23104
O=C(NC1CCCC1)c1ccc(CS(=O)(=O)Cc2ccccc2F)o1	none
Cn1c2ccc(Br)cc2c2nnc(SCC(=O)O)nc21	GDH-TPI inh 31, BoNT F protease inconclusive
CCOC(=O)C1CCN(c2cc3c(cc2NC(=O)c2ccccc2Cl)n(C)c(=O)n3C)CC1	none
Cn1c(=O)cc(OCCCC(=O)NCc2cccnc2)c2ccccc21	none
COc1ccc(-c2nnn(CCc3nn[nH]n3)n2)cc1OC	Bead autofluor 21931
O=C(CCc1ccc(O)cc1)NN=Cc1ccc2c(c1)OCO2	none
CCOC(=O)C(=CNc1ccc(C(F)(F)F)cc1Cl)C(=O)OCC	GDH-TPI inh 36, BoNT F protease inconclusive
O=c1ccc(S(=O)(=O)N2CCCC2)cn1Cc1nc(-c2ccc(F)cc2)no1	Bead autofluor 57271
CCCN1CCN(CCCNC(=O)c2cc3c(s2)-c2c(C)cccc2OC3)CC1	Mtb FBA inh active
O=C(N/N=C/c1ccc([N+](=O)[O-])o1)c1cc2c(ccc3ccccc32)o1	none
Cc1nn(-c2ccccc2)c2sc(C(=O)N(CC(=O)NC3CCCC3)Cc3ccco3)cc12	none
N#CC(C#N)=Cc1cccnc1	none
C[C@H](CO)N1C[C@H](C)[C@H](CN(C)C(=O)Nc2cccc3ccccc23)Oc2c(NC(=O)c3ccc(-c4nccs4)cc3)cccc2C1=O	none
COCC(=O)NC1CCN(S(=O)(=O)c2ccc(C(=O)O)cc2)CC1	Bead autofluor 20353
C#CCOc1c(Cl)cc(C2C3=C(CCCC3=O)N(CC(=O)O)C3=C2C(=O)CCC3)cc1OC	Mtb FBA inh 159
CCOC(=O)c1ccc(NC(=O)CC2SC3=NCCN3C2=O)cc1 (stereo unspecified)	none
COCCNc1nc(NCCCN2CCCC2=O)c2sc(-c3ccccc3)cc2n1	GDH-TPI inh 31
Cc1c(NC(=O)CN2C(=O)NC(C)(c3ccccc3Cl)C2=O)c(=O)n(-c2ccccc2)n1C (stereo unspecified)	none
Cc1ccccc1Cn1cc(NC(=O)c2noc3c2CC(C(C)(C)C)CC3)cn1 (stereo unspecified)	BoNT-A LC inh2 inconclusive, Bead autofluor 16905
CC1(C)CC(=O)C2=C(C1)c1c(ccc3ccccc13)NC2c1cc([N+](=O)[O-])cc([N+](=O)[O-])c1O (stereo unspecified)	none
Cc1ccc(OC(C)C(=O)N(Cc2cccs2)C2CCS(=O)(=O)C2)cc1C (stereo unspecified)	BoNT F protease inconclusive
Cc1ccc(C(=O)NC(C(=O)Nc2ccccc2)c2ccccc2)cc1 (stereo unspecified)	none
CCCSc1nc(-c2ccccc2)cc(C(F)(F)F)c1C#N	Bead autofluor 19871
CC(NC(=O)c1nn(C)c(=O)c2ccccc12)c1ccc(F)cc1 (stereo unspecified)	none
COC(=O)c1cc(Cl)c(NC(=O)c2cc(OC)c(OC)c(OC)c2)cc1OC	Bead autofluor 21669
CCO[C@H]1OC(C(=O)N2CCN(Cc3ccc4c(c3)OCO4)CC2)=C[C@@H](C2CC2)[C@@H]1CCCO	none
Nc1c(-c2cccs2)cnc2c(-c3ccc(F)cc3)cnn12	none
COC(=O)[C@@H]1Cc2c([nH]c3ccccc23)C(C)N1C(=O)c1ccccc1 (stereo partly specified)	none
CCOC(=O)C1=C(C)NC(=S)NC1c1ccc(-c2cccc(Cl)c2C)o1 (stereo unspecified)	none
COc1ccccc1C1OC(c2cccc([N+](=O)[O-])c2)=NN1C(C)=O (stereo unspecified)	none
COCCCn1c(-c2ccc(S(=O)(=O)N3CCOCC3)cc2)csc1=Nc1ccccc1	none
N#C/C(=C/Nc1ccccc1)c1ccsc1	GDH-TPI inh 34
COc1ccc(C=NCCC2(O)CC(C)N(C)CC2C)cc1 (stereo unspecified)	BoNT F protease 54
CN(C)S(=O)(=O)c1ccc(N2CCCC2)c(C(=O)Nc2ccccc2Br)c1	none
Cc1cc(OCC(=O)NCC2CCC(C(=O)O)CC2)c2c3c(c(=O)oc2c1)CCC3 (stereo unspecified)	none
Cc1ccc(S(=O)(=O)c2c(C)nn(C(C)(C)C)c2OC(=O)c2ccco2)cc1	Mtb FBA inh 189.2
COc1cccc(/C=N/NC(=O)c2cccc3ccccc23)c1	none
CC(=O)c1ccc(NC(=O)C2CC(=O)N(Cc3ccccc3)C2)cc1 (stereo unspecified)	Bead autofluor 17232
COc1ccc(C2C3=C(CCCC3=O)N(CC(=O)O)C3=C2C(=O)CCC3)cc1Cl	BoNT F protease inconclusive, Mtb FBA inh 178
CCc1ccc(/C=N/NC(=O)c2cc(-c3ccncc3)nc3ccccc23)s1	none
Cc1c(C(=O)NCc2cccnc2)oc2c1C(=O)CC(C)(C)C2	Bead autofluor 21305
O=C(/C(=C/c1ccc(Cl)cc1)c1nc2ccccc2[nH]1)c1cccs1	GDH-TPI inh 31.7, Bead autofluor 16724
CCOC(=O)c1c(C)n(C)c2ccc(OCC(O)CN3CCC(C)CC3)cc12 (stereo unspecified)	none
NC(=O)COC(=O)c1cccnc1Nc1ccccc1F	none
CCOC(=O)C1C2c3ccccc3O[C@@]1(C)N=C1SCC(=O)N12 (stereo partly specified)	none
CCOc1cc(/C=C2/SC(=O)N(CC(=O)N3CCc4ccccc4C3)C2=O)ccc1OCC(=O)O	GDH-TPI inh 33.8
O=C(NC1(C(F)(F)F)NC(=O)N(c2ccc(F)c(Cl)c2)C1=O)c1ccncc1 (stereo unspecified)	Bead autofluor 23968
CCn1ncc([C@@H]2C[C@H]3CN(Cc4ccccc4C)C(=O)[C@]34CCCN24)c1C	none
O=C1NC(=S)N(c2ccccc2)C(=O)C1C(c1ccncc1)C1C(=O)NC(=S)N(c2ccccc2)C1=O (stereo unspecified)	none
N#Cc1ccc(-c2cn3c(n2)SCC3)cc1	Mtb FBA inh active
O=C(c1coc(=O)c(Br)c1)N1CCC(C(O)(c2ccccc2)c2ccccc2)CC1	GDH-TPI inh 32, Mtb FBA inh 70
NS(=O)(=O)c1ccc(NC2=CC(=O)C(=O)c3ccccc32)cc1	none
COc1ccc(NC(=O)Nc2ccc(N(C)C)cc2)cc1	Bead autofluor 18854
Cn1c(=O)c2[nH]c(C=Cc3ccc4c(c3)OCO4)nc2n(C)c1=O	GDH-TPI inh 31.0
Fc1ccc(-c2nc3ccccn3c2NCc2ccc3c(c2)OCO3)cc1	Mtb FBA inh 39
CCN(Cc1ccccc1)S(=O)(=O)c1nc2nc(C)c(C)c(C)n2n1	Bead autofluor 17154
O=C(CSc1nnc2n1CCCN2C(=S)Nc1ccc(Cl)cc1)c1ccccc1	Bead autofluor 20424
CC(C)On1c(SC(C)C)nc2ccccc2c1=O	Bead autofluor 22943
Cc1cccc(N2CCN(C(=O)COc3ccc4c(C)cc(=O)oc4c3C)CC2)c1C	none
O=C(Nc1cccc2[nH]ncc12)NS(=O)(=O)c1ccccc1	none
COc1ccc(C2C3=C(CC(C)(C)CC3=O)N(CC(=O)O)C3=C2C(=O)CC(C)(C)C3)cc1OC	none
O=C1c2ccccc2C(c2nnnn2-c2ccc3c(c2)OCCO3)N1CCc1c[nH]c2ccccc12 (stereo unspecified)	none (no result: GDH-TPI inh, Mtb FBA inh)
CC1(C(=O)NS(=O)(=O)c2ccc(Cl)cc2)CCN1C(=O)Cc1ccccc1 (stereo unspecified)	none
Cc1coc2c1c(C)cc1oc(=O)c(Cc3ccccc3)c(C)c12	Bead autofluor 24793
CN(C)c1ccc(/C=C2\C(=O)NC(=O)N(CCc3ccc(F)cc3)C2=O)cc1	GDH-TPI inh 47, BoNT F protease inconclusive
Cc1ccccc1NC(=O)Cn1c(=O)n(C)c2ccccc21	Bead autofluor 21084
